{"source": "ChEMBL document CHEMBL1157539", "about": "“Thousands of chemical starting points for antimalarial lead identification” (Nature, 2010)", "assay_type_in_all_cases": "functional", "key": {"Plasmodium falciparum [1]": {"system": "Plasmodium falciparum", "assay": "GSK_TCMDC: Inhibition of Plasmodium falciparum 3D7 in whole red blood cells, using parasite LDH activity as an index of growth. Test compounds present at 2uM"}, "Plasmodium falciparum [2]": {"system": "Plasmodium falciparum", "assay": "GSK_TCMDC: Inhibition of Plasmodium falciparum Dd2 in whole red blood cells, using parasite LDH activity as an index of growth. Test compounds present at 2uM"}, "HepG2": {"system": "HepG2", "assay": "GSK_TCMDC: Percent inhibition of human HepG2 cell line. Test compounds present at 10uM."}}}
{"smiles": "CCCc1cn2c3c(cc(C(=O)N[C@@H](Cc4ccccc4)[C@H](O)CNC4CCOCC4)cc13)N(C)S(=O)(=O)CC2.O=CO", "values": [{"measurement": "Inhibition", "setting": "Plasmodium falciparum [1]", "value": 99, "unit": "%"}, {"measurement": "Inhibition", "setting": "Plasmodium falciparum [2]", "value": 98, "unit": "%"}, {"measurement": "Inhibition", "setting": "HepG2", "value": 1, "unit": "%"}]}
{"smiles": "NC1CCCN(Cc2cccc(-c3ccc(-c4nc5cc(F)ccc5[nH]4)cc3)c2)C1.O=C(O)C(F)(F)F", "note": "(centres undefined)", "values": [{"measurement": "Inhibition", "setting": "Plasmodium falciparum [1]", "value": 100, "unit": "%"}, {"measurement": "Inhibition", "setting": "Plasmodium falciparum [2]", "value": 99, "unit": "%"}, {"measurement": "Inhibition", "setting": "HepG2", "value": 40, "unit": "%"}]}
{"smiles": "CN(C)c1ccc(-c2nnc(Sc3ccc(C#N)c([N+](=O)[O-])c3)n2Cc2ccco2)cc1", "values": [{"measurement": "Inhibition", "setting": "Plasmodium falciparum [1]", "value": 95, "unit": "%"}, {"measurement": "Inhibition", "setting": "Plasmodium falciparum [2]", "value": 79, "unit": "%"}, {"measurement": "Inhibition", "setting": "HepG2", "value": 3, "unit": "%"}]}
{"smiles": "O=C1COC2(CN1CC1CCN(Cc3ccc(O)c(Cl)c3)C1)c1ccccc1-c1ccccc12.O=CO", "note": "(centres undefined)", "values": [{"measurement": "Inhibition", "setting": "Plasmodium falciparum [1]", "value": 93, "unit": "%"}, {"measurement": "Inhibition", "setting": "Plasmodium falciparum [2]", "value": 50, "unit": "%"}, {"measurement": "Inhibition", "setting": "HepG2", "value": 6, "unit": "%"}]}
{"smiles": "CC(C)(C)c1ccc(O)c(CNC2CCCCC2)c1.Cl", "values": [{"measurement": "Inhibition", "setting": "Plasmodium falciparum [1]", "value": 100, "unit": "%"}, {"measurement": "Inhibition", "setting": "Plasmodium falciparum [2]", "value": 98, "unit": "%"}, {"measurement": "Inhibition", "setting": "HepG2", "value": 5, "unit": "%"}]}
{"smiles": "Cl.NOCCCCOc1ccccc1", "values": [{"measurement": "Inhibition", "setting": "Plasmodium falciparum [1]", "value": 99, "unit": "%"}, {"measurement": "Inhibition", "setting": "Plasmodium falciparum [2]", "value": 2, "unit": "%"}, {"measurement": "Inhibition", "setting": "HepG2", "value": 12, "unit": "%"}]}
{"smiles": "Cn1cncc1CCN(Cc1ccc(-c2ccc(C(F)(F)F)cc2)cc1)C(=O)Cn1c(SCc2cccc(F)c2F)cc(=O)c2ccccc21", "values": [{"measurement": "Inhibition", "setting": "Plasmodium falciparum [1]", "value": 99, "unit": "%"}, {"measurement": "Inhibition", "setting": "Plasmodium falciparum [2]", "value": 90, "unit": "%"}, {"measurement": "Inhibition", "setting": "HepG2", "value": 24, "unit": "%"}]}
{"smiles": "Cc1ccc(C(=O)N2CCc3cc4nccc(N5CCN6CCC[C@H]6C5)c4cc32)cc1", "values": [{"measurement": "Inhibition", "setting": "Plasmodium falciparum [1]", "value": 95, "unit": "%"}, {"measurement": "Inhibition", "setting": "Plasmodium falciparum [2]", "value": 13, "unit": "%"}, {"measurement": "Inhibition", "setting": "HepG2", "value": 5, "unit": "%"}]}
{"smiles": "CCOC(=O)c1ccc(N2CCN(c3cc(Cl)ccc3C)CC2)c(NC(=O)Nc2ccc(Cl)c(Cl)c2)c1", "values": [{"measurement": "Inhibition", "setting": "Plasmodium falciparum [1]", "value": 99, "unit": "%"}, {"measurement": "Inhibition", "setting": "Plasmodium falciparum [2]", "value": 99, "unit": "%"}, {"measurement": "Inhibition", "setting": "HepG2", "value": 10, "unit": "%"}]}
{"smiles": "COc1cccc(NC(=O)N2CCOC(CCN3CCC4(CCc5ccccc54)CC3)(c3ccc(Cl)c(Cl)c3)C2)c1", "note": "(centres undefined)", "values": [{"measurement": "Inhibition", "setting": "Plasmodium falciparum [1]", "value": 94, "unit": "%"}, {"measurement": "Inhibition", "setting": "Plasmodium falciparum [2]", "value": 72, "unit": "%"}, {"measurement": "Inhibition", "setting": "HepG2", "value": 97, "unit": "%"}]}
{"smiles": "O=C(NCCN1CCCC1)c1cccc(-c2ccc(-c3nc4cc(F)ccc4[nH]3)cc2)c1", "values": [{"measurement": "Inhibition", "setting": "Plasmodium falciparum [1]", "value": 99, "unit": "%"}, {"measurement": "Inhibition", "setting": "Plasmodium falciparum [2]", "value": 85, "unit": "%"}, {"measurement": "Inhibition", "setting": "HepG2", "value": 33, "unit": "%"}]}
{"smiles": "CN1CCN(CCCN(Cc2ccc(-c3cccc(CNCc4ccc5c(c4)OCO5)c3)cc2)C(=O)CCC2CCCC2)CC1.O=C(O)C(F)(F)F", "values": [{"measurement": "Inhibition", "setting": "Plasmodium falciparum [1]", "value": 92, "unit": "%"}, {"measurement": "Inhibition", "setting": "Plasmodium falciparum [2]", "value": 85, "unit": "%"}, {"measurement": "Inhibition", "setting": "HepG2", "value": 24, "unit": "%"}]}
{"smiles": "CC(C)C(C)(C#N)NC(=O)CSc1nc2ccc([N+](=O)[O-])cc2s1", "note": "(centres undefined)", "values": [{"measurement": "Inhibition", "setting": "Plasmodium falciparum [1]", "value": 95, "unit": "%"}, {"measurement": "Inhibition", "setting": "Plasmodium falciparum [2]", "value": 81, "unit": "%"}, {"measurement": "Inhibition", "setting": "HepG2", "value": 0, "unit": "%"}]}
{"smiles": "O=C(Nc1cccc(OCc2ccccc2)c1)c1ccc(CN2CCC(Cc3ccccc3)CC2)cc1", "values": [{"measurement": "Inhibition", "setting": "Plasmodium falciparum [1]", "value": 100, "unit": "%"}, {"measurement": "Inhibition", "setting": "Plasmodium falciparum [2]", "value": 27, "unit": "%"}, {"measurement": "Inhibition", "setting": "HepG2", "value": 41, "unit": "%"}]}
{"smiles": "CN(C)CCN(C)Cc1cccc(-c2ccc3c(Nc4ccc(F)cc4Cl)ccnc3c2)c1", "values": [{"measurement": "Inhibition", "setting": "Plasmodium falciparum [1]", "value": 100, "unit": "%"}, {"measurement": "Inhibition", "setting": "Plasmodium falciparum [2]", "value": 100, "unit": "%"}, {"measurement": "Inhibition", "setting": "HepG2", "value": 53, "unit": "%"}]}
{"smiles": "O=C(NCCN1CCOCC1)c1ccc(-c2ccc(CNCCCc3ccccc3)cc2)nc1.O=C(O)C(F)(F)F", "values": [{"measurement": "Inhibition", "setting": "Plasmodium falciparum [1]", "value": 97, "unit": "%"}, {"measurement": "Inhibition", "setting": "Plasmodium falciparum [2]", "value": 10, "unit": "%"}, {"measurement": "Inhibition", "setting": "HepG2", "value": 0, "unit": "%"}]}
{"smiles": "CCOC(=O)c1ccc2[nH]c(-c3ccc(C(=O)NC4CCN(Cc5ccccc5)CC4)s3)nc2c1", "values": [{"measurement": "Inhibition", "setting": "Plasmodium falciparum [1]", "value": 100, "unit": "%"}, {"measurement": "Inhibition", "setting": "Plasmodium falciparum [2]", "value": 95, "unit": "%"}, {"measurement": "Inhibition", "setting": "HepG2", "value": 32, "unit": "%"}]}
{"smiles": "O=c1cc(NCCCNC2CCOc3c(Cl)cccc32)[nH]c2ccccc12", "note": "(centres undefined)", "values": [{"measurement": "Inhibition", "setting": "Plasmodium falciparum [1]", "value": 96, "unit": "%"}, {"measurement": "Inhibition", "setting": "Plasmodium falciparum [2]", "value": 27, "unit": "%"}, {"measurement": "Inhibition", "setting": "HepG2", "value": 0, "unit": "%"}]}
{"smiles": "O=C(/C=C/c1ccc(-c2nc3ccc(Cl)cc3[nH]2)cc1)NC1CCN(Cc2ccccc2)CC1", "values": [{"measurement": "Inhibition", "setting": "Plasmodium falciparum [1]", "value": 100, "unit": "%"}, {"measurement": "Inhibition", "setting": "Plasmodium falciparum [2]", "value": 92, "unit": "%"}, {"measurement": "Inhibition", "setting": "HepG2", "value": 3, "unit": "%"}]}
{"smiles": "COC(=O)c1ccc(CCCNCC(O)c2cccc(C(F)(F)F)c2)cc1", "note": "(centres undefined)", "values": [{"measurement": "Inhibition", "setting": "Plasmodium falciparum [1]", "value": 97, "unit": "%"}, {"measurement": "Inhibition", "setting": "Plasmodium falciparum [2]", "value": 88, "unit": "%"}, {"measurement": "Inhibition", "setting": "HepG2", "value": 0, "unit": "%"}]}
{"smiles": "CN(C)CCc1coc2ccc(C(=O)Nc3ccc(-c4ccc(O)cc4)cc3)cc12", "values": [{"measurement": "Inhibition", "setting": "Plasmodium falciparum [1]", "value": 100, "unit": "%"}, {"measurement": "Inhibition", "setting": "Plasmodium falciparum [2]", "value": 40, "unit": "%"}, {"measurement": "Inhibition", "setting": "HepG2", "value": 28, "unit": "%"}]}
{"smiles": "Nc1nc(N)c2c(ccc3c2ccn3Cc2ccc(-c3ccccc3)cc2)n1", "values": [{"measurement": "Inhibition", "setting": "Plasmodium falciparum [1]", "value": 98, "unit": "%"}, {"measurement": "Inhibition", "setting": "Plasmodium falciparum [2]", "value": 93, "unit": "%"}, {"measurement": "Inhibition", "setting": "HepG2", "value": 100, "unit": "%"}]}
{"smiles": "COc1cc(NC(=O)N2CCOC(CCN3CCC(c4ccccc4)CC3)(c3ccc(Cl)c(Cl)c3)C2)cc(OC)c1OC", "note": "(centres undefined)", "values": [{"measurement": "Inhibition", "setting": "Plasmodium falciparum [1]", "value": 93, "unit": "%"}, {"measurement": "Inhibition", "setting": "Plasmodium falciparum [2]", "value": 73, "unit": "%"}, {"measurement": "Inhibition", "setting": "HepG2", "value": 15, "unit": "%"}]}
{"smiles": "CN(C)CCCNc1ncnc2c1[nH]c1ccc(Br)cc12", "values": [{"measurement": "Inhibition", "setting": "Plasmodium falciparum [1]", "value": 100, "unit": "%"}, {"measurement": "Inhibition", "setting": "Plasmodium falciparum [2]", "value": 19, "unit": "%"}, {"measurement": "Inhibition", "setting": "HepG2", "value": 3, "unit": "%"}]}
{"smiles": "O=C(NC1CCN(Cc2ccc(F)cc2)CC1)c1ccc(-c2cccc(C(F)(F)F)c2)s1.O=C(O)C(F)(F)F", "values": [{"measurement": "Inhibition", "setting": "Plasmodium falciparum [1]", "value": 83, "unit": "%"}, {"measurement": "Inhibition", "setting": "Plasmodium falciparum [2]", "value": 11, "unit": "%"}, {"measurement": "Inhibition", "setting": "HepG2", "value": 88, "unit": "%"}]}
{"smiles": "COc1ccc(NC(=O)/C=C/c2cc(F)cc(C(F)(F)F)c2)cc1OCCN(C(C)C)C(C)C.O=C(O)C(F)(F)F", "values": [{"measurement": "Inhibition", "setting": "Plasmodium falciparum [1]", "value": 97, "unit": "%"}, {"measurement": "Inhibition", "setting": "Plasmodium falciparum [2]", "value": 21, "unit": "%"}, {"measurement": "Inhibition", "setting": "HepG2", "value": 18, "unit": "%"}]}
{"smiles": "C=CCc1cccc(CN2CCC(c3cc(O)nc(-c4ccccn4)n3)CC2)c1O", "values": [{"measurement": "Inhibition", "setting": "Plasmodium falciparum [1]", "value": 91, "unit": "%"}, {"measurement": "Inhibition", "setting": "Plasmodium falciparum [2]", "value": 75, "unit": "%"}, {"measurement": "Inhibition", "setting": "HepG2", "value": 46, "unit": "%"}]}
{"smiles": "Cc1[nH]c(C)c(-c2ccc(OCc3ccccc3)cc2)c(=O)c1Br", "values": [{"measurement": "Inhibition", "setting": "Plasmodium falciparum [1]", "value": 97, "unit": "%"}, {"measurement": "Inhibition", "setting": "Plasmodium falciparum [2]", "value": 96, "unit": "%"}, {"measurement": "Inhibition", "setting": "HepG2", "value": 19, "unit": "%"}]}
